Measurements reported in the supplement of paper PMC9262897, “Low-cost anti-mycobacterial drug discovery using engineered E. coli” (Nature Communications, 2022).
Counter-ions that a name gives are not always drawn. ± gives the standard deviation of the averaged measurements.

Experiments:
Test in all cases: growth (OD600 after 10 h); higher = more growth (less inhibition)
[1] = test system: E. coli TESEC Alr+ wild-type control; details: compound 0.1 mM; raw OD600 reference: median of DMSO wells 0.241, cell-free background 0.041
Experimental: (§1)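 TESEC Mtb Alr E. coli, or the Alr+ wild-type control, in 384-well plates with Prestwick library compounds at 0.1 mM and 1% DMSO, across arabinose induction levels of 1E3 to 1E7 nM. Growth is read as OD600 after 10 h at 37 °C in triplicate biological replicates.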

E. coli TESEC Mtb Alr [2] = details: compound 0.1 mM
Experimental: as §1

E. coli TESEC Mtb Asd = details: compound 0.1 mM
Experimental: (§2)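 TESEC E. coli strains in which the native enzyme is deleted and replaced by arabinose-inducible Mtb Asd, DapB, CysH or TrpD, each grown in its selective medium. Strains were screened against the Prestwick library at 0.1 mM and 1% DMSO in 384-well format at low and high arabinose induction. Growth is read as OD600 after 10 h in triplicate.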

E. coli TESEC Mtb DapB = details: compound 0.1 mM
Experimental: as §2

[3] = test system: E. coli TESEC Alr+ wild-type control; details: compound 0.1 mM; raw OD600 reference: median of DMSO wells 0.49, cell-free background 0.052
Experimental: (§3)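 TESEC Mtb Alr E. coli (ΔaraC ΔtolC ΔentC Δalr ΔdadX, arabinose-inducible Mtb Alr) or the Alr+ wild-type control strain, grown in defined M9-fructose medium without D-alanine in 96-well plates with Prestwick library compounds at 0.1 mM and 1% DMSO. Low Alr induction is 0.1 µM arabinose and high induction is 10 mM arabinose.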

E. coli TESEC Mtb Alr [4] = details: compound 0.1 mM; remark: listed apart in the source
Experimental: as §3

[5] = arabinose 1000 nM, raw OD600 reference: median of DMSO wells 0.294, cell-free background 0.041
[6] = arabinose 10000 nM, raw OD600 reference: median of DMSO wells 0.264, cell-free background 0.041
[7] = arabinose 100000 nM, raw OD600 reference: median of DMSO wells 0.201, cell-free background 0.041
[8] = arabinose 1000000 nM, raw OD600 reference: median of DMSO wells 0.193, cell-free background 0.041
[9] = arabinose 10000000 nM, raw OD600 reference: median of DMSO wells 0.146, cell-free background 0.041
[10] = arabinose induction (level): High, raw OD600 reference: median of DMSO wells 0.331, cell-free background 0.041
[11] = arabinose induction (level): Low, raw OD600 reference: median of DMSO wells 0.417, cell-free background 0.041
[12] = arabinose induction (level): High, raw OD600 reference: median of DMSO wells […], cell-free background 0.041
[13] = arabinose induction (level): Low, raw OD600 reference: median of DMSO wells 0.227, cell-free background 0.041
[14] = arabinose 100 nM, raw OD600 reference: median of DMSO wells 0.413, cell-free background 0.052
[15] = arabinose 10000000 nM, raw OD600 reference: median of DMSO wells […], cell-free background 0.052

| SMILES | growth [1] | growth (E. coli TESEC Mtb Alr [2]; [5]) | growth (E. coli TESEC Mtb Alr [2]; [6]) | growth (E. coli TESEC Mtb Alr [2]; [7]) | growth (E. coli TESEC Mtb Alr [2]; [8]) | growth (E. coli TESEC Mtb Alr [2]; [9]) | growth (E. coli TESEC Mtb Asd; [10]) | growth (E. coli TESEC Mtb Asd; [11]) | growth (E. coli TESEC Mtb DapB; [12]) | growth (E. coli TESEC Mtb DapB; [13]) | growth [3] | growth (E. coli TESEC Mtb Alr [4]; [14]) | growth (E. coli TESEC Mtb Alr [4]; [15]) |
| --- | --- | --- | --- | --- | --- | --- | --- | --- | --- | --- | --- | --- | --- |
| Cc1[nH]c(=O)c(C#N)cc1-c1ccncc1 [Milrinone] | 0.199 ± 0.0031 | 0.27 ± 0.0094 | 0.229 ± 0.0033 | 0.169 ± 0.018 | 0.136 ± 0.0068 | 0.148 ± 0.0037 | 0.304 ± 0.06 | 0.329 ± 0.054 | 0.212 ± 0.0044 | 0.236 ± 0.014 | 0.636 ± 0.046 | 0.43 ± 0.0055 | 0.305 ± 0.0071 |
| CS(=O)(=O)c1ccc([C@@H](O)[C@@H](CF)NC(=O)C(Cl)Cl)cc1 [Florfenicol] | 0.0412 ± 0.0009 | 0.0406 ± 0.00059 | 0.0395 ± 0.0002 | 0.04123 ± 0.0004 | 0.03917 ± 0.00012 | 0.0409 ± 0.00017 | 0.054 ± 0.0047 | 0.0538 ± 0.0014 | 0.0485 ± 0.0014 | 0.0488 ± 0.001 | 0.05113 ± 0.00023 | 0.05607 ± 0.00047 | 0.0524 ± 0.0018 |
| CCCc1nn(C)c2c(=O)[nH]c(-c3cc(S(=O)(=O)N4CCN(C)CC4)ccc3OCC)nc12 [Sildenafil] | 0.201 ± 0.016 | 0.235 ± 0.01 | 0.275 ± 0.014 | 0.186 ± 0.016 | 0.1606 ± 0.00076 | 0.1693 ± 0.0008 | 0.233 ± 0.013 | 0.399 ± 0.035 | 0.199 ± 0.01 | 0.27 ± 0.045 | 0.456 ± 0.045 | 0.406 ± 0.0068 | 0.2931 ± 0.0018 |
| O=S(=O)(O)CCS [Mesna] | 0.2377 ± 0.0019 | 0.282 ± 0.0091 | 0.28 ± 0.0078 | 0.193 ± 0.012 | 0.206 ± 0.016 | 0.13 ± 0.0052 | 0.341 ± 0.079 | 0.371 ± 0.058 | 0.204 ± 0.009 | 0.214 ± 0.046 | 0.513 ± 0.074 | 0.4246 ± 0.0021 | 0.337 ± 0.0046 |
| CC(N/C(=N\C#N)Nc1ccncc1)C(C)(C)C (stereo not drawn) [Pinacidil] | 0.223 ± 0.015 | 0.274 ± 0.011 | 0.257 ± 0.0097 | 0.219 ± 0.0078 | 0.137 ± 0.0036 | 0.138 ± 0.0067 | 0.369 ± 0.037 | 0.412 ± 0.03 | 0.19 ± 0.012 | 0.232 ± 0.022 | 0.446 ± 0.031 | 0.405 ± 0.012 | 0.359 ± 0.036 |
| S=c1[nH]cnc2nc[nH]c12 [Mercaptopurine] | 0.062 ± 0.002 | 0.0619 ± 0.0038 | 0.0528 ± 0.0011 | 0.0694 ± 0.0044 | 0.0545 ± 0.0019 | 0.0747 ± 0.0012 | 0.176 ± 0.021 | 0.167 ± 0.01 | 0.202 ± 0.01 | 0.211 ± 0.004 | 0.234 ± 0.018 | 0.334 ± 0.017 | 0.113 ± 0.01 |
| N[C@@H](Cc1cc(I)c(Oc2ccc(O)c(I)c2)c(I)c1)C(=O)O [Liothyronine] | 0.18 ± 0.012 | 0.211 ± 0.012 | 0.2 ± 0.0047 | 0.177 ± 0.0039 | 0.134 ± 0.0031 | 0.162 ± 0.003 | 0.32 ± 0.038 | 0.152 ± 0.017 | 0.232 ± 0.0046 | 0.264 ± 0.017 | 0.36 ± 0.023 | 0.373 ± 0.035 | 0.272 ± 0.015 |
| C[C@]12C=CC(=O)C=C1CC[C@@H]1[C@@H]2[C@@H](O)C[C@@]2(C)[C@H]1CC[C@]2(O)C(=O)CO [Prednisolone] | 0.213 ± 0.0043 | 0.263 ± 0.0084 | 0.248 ± 0.01 | 0.162 ± 0.0057 | 0.147 ± 0.0034 | 0.13 ± 0.0047 | 0.258 ± 0.038 | 0.456 ± 0.034 | 0.179 ± 0.015 | 0.254 ± 0.041 | 0.514 ± 0.065 | 0.426 ± 0.009 | 0.306 ± 0.011 |
| CN1CCOC(c2ccccc2)c2ccccc2C1 (stereo not drawn) [Nefopam hydrochloride] | 0.218 ± 0.0081 | 0.294 ± 0.0068 | 0.263 ± 0.003 | 0.185 ± 0.012 | 0.157 ± 0.0087 | 0.157 ± 0.0035 | 0.187 ± 0.03 | 0.401 ± 0.045 | 0.186 ± 0.006 | 0.243 ± 0.036 | 0.543 ± 0.081 | 0.413 ± 0.014 | 0.327 ± 0.021 |
| Cc1ncc([N+](=O)[O-])n1CCO [Metronidazole] | 0.244 ± 0.0028 | 0.291 ± 0.014 | 0.264 ± 0.0049 | 0.221 ± 0.036 | 0.177 ± 0.0036 | 0.144 ± 0.0031 | 0.378 ± 0.03 | 0.378 ± 0.013 | 0.202 ± 0.015 | 0.264 ± 0.052 | 0.426 ± 0.033 | 0.394 ± 0.021 | 0.347 ± 0.038 |
| CC[C@]12CCCN3CCc4c(n(c5ccccc45)C(=O)C1)[C@@H]32 [Eburnamonine (-)] | 0.182 ± 0.0061 | 0.238 ± 0.0081 | 0.257 ± 0.0031 | 0.144 ± 0.0086 | 0.124 ± 0.004 | 0.135 ± 0.0057 | 0.119 ± 0.0043 | 0.27 ± 0.095 | 0.176 ± 0.0063 | 0.176 ± 0.012 | 0.544 ± 0.059 | 0.393 ± 0.012 | 0.277 ± 0.015 |
| CC(=O)Oc1ccc(C(c2ccc(OC(C)=O)cc2)c2ccccn2)cc1 [Bisacodyl] | 0.202 ± 0.0032 | 0.245 ± 0.018 | 0.289 ± 0.016 | 0.219 ± 0.031 | 0.201 ± 0.0038 | 0.168 ± 0.0065 | 0.354 ± 0.011 | 0.24 ± 0.028 | 0.19 ± 0.011 | 0.2324 ± 0.0015 | 0.5 ± 0.016 | 0.39 ± 0.0062 | 0.39 ± 0.0069 |
| CN(C)CCCN1c2ccccc2CCc2ccc(Cl)cc21 [Clomipramine hydrochloride] | 0.04137 ± 0.00021 | 0.03983 ± 0.00015 | 0.03953 ± 0.00025 | 0.0451 ± 0.0062 | 0.04 ± 0.00035 | 0.0473 ± 0.0044 | 0.0467 ± 0.00076 | 0.0482 ± 0.0034 | 0.0466 ± 0.00055 | 0.0467 ± 0.00083 | 0.202 ± 0.26 | 0.4115 ± 0.0024 | 0.193 ± 0.066 |
| CCCNCC(O)COc1ccccc1C(=O)CCc1ccccc1 (stereo not drawn) [Propafenone hydrochloride] | 0.201 ± 0.0092 | 0.241 ± 0.019 | 0.281 ± 0.012 | 0.176 ± 0.015 | 0.124 ± 0.0027 | 0.155 ± 0.006 | 0.144 ± 0.007 | 0.345 ± 0.02 | 0.173 ± 0.01 | 0.185 ± 0.015 | 0.452 ± 0.022 | 0.412 ± 0.009 | 0.285 ± 0.0058 |
| C[C@@H](O)[C@H]1C(=O)N2C(C(=O)O)=C(S[C@@H]3CN[C@H](C(=O)N(C)C)C3)[C@H](C)[C@H]12 [Meropenem] | 0.0404 ± 0.00057 | 0.0418 ± 0.0014 | 0.0448 ± 0.0059 | 0.0523 ± 0.0007 | 0.0817 ± 0.0057 | 0.0962 ± 0.003 | 0.138 ± 0.0038 | 0.0552 ± 0.0001 | 0.135 ± 0.0089 | 0.169 ± 0.013 | 0.0604 ± 0.0014 | 0.04557 ± 0.00025 | 0.0882 ± 0.013 |
| CN(C)CCCN1c2ccccc2CCc2ccccc21 [Imipramine hydrochloride] | 0.189 ± 0.019 | 0.242 ± 0.018 | 0.285 ± 0.013 | 0.212 ± 0.014 | 0.133 ± 0.0058 | 0.175 ± 0.011 | 0.164 ± 0.026 | 0.363 ± 0.063 | 0.194 ± 0.016 | 0.243 ± 0.071 | 0.452 ± 0.015 | 0.408 ± 0.0092 | 0.21 ± 0.11 |
